MITF primary: human MITF inhibition, primary screen | O75030 | AlphaScreen MITF homodimerization, bead proximity signal | inhibition, % at 2.6 µM | 650,000 compounds, 0.91% hits; in the data active = inhibition above about 50%
GPR151 ag: human GPR151 activation. Q8TDV0. PathHunter beta-arrestin GPR151 cells, luminescence. activation, % at 11.2 µM. 650,000 compounds, 1% hits; in the data active = activation above about 4.9%
TEAD-YAP block: TEAD-YAP interaction inhibition. HEK-TIYL cells, TEAD-Gal4/YAP UAS-luciferase luminescence. inhibition, % at 9.12 µM. 640,000 compounds, 1.4% hits. AID 1259422; in the data active = inhibition above about 32%
FBW7 act: human FBW7 E3 ligase activation, primary screen; Q969H0; AlphaScreen FBW7–phospho-cyclin E peptide binding, activator screen; 650,000 compounds, 0.13% hits; AID 1259310; normalized activity (activation), % at 26.1 µM; in the data active = normalized activity above about 1.9%;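 also: purified mutant Fbw7 with reduced substrate affinity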
Target sequence (Q969H0 whole entry, looked up): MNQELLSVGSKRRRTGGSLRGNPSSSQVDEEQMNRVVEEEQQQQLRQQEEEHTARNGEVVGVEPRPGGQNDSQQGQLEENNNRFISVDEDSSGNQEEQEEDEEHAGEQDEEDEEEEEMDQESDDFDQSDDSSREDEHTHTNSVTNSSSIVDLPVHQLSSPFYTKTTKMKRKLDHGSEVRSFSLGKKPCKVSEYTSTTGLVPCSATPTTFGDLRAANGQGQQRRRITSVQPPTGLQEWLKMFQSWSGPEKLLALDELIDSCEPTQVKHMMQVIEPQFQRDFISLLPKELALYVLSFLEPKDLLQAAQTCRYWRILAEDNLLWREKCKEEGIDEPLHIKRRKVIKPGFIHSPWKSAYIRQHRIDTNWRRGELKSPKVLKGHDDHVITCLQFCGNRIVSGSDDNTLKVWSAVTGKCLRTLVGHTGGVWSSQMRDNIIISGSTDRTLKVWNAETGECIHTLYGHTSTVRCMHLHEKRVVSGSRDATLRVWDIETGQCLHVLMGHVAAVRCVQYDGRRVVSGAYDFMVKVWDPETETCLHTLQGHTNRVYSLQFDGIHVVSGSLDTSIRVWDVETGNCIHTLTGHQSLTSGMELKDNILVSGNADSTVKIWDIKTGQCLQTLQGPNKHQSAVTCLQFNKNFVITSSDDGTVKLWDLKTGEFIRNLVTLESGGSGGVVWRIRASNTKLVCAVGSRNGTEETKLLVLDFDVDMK
Hits are given with their value; i = inactive. In the library only some 3.5% were active in any assay of this set; here they are far more common.

SMILES	MITF primary	GPR151 ag	TEAD-YAP block	FBW7 act
c1ccc(Nc2nc(Nc3ccc4ncccc4c3)nc3c2ncn3-c2ccccc2)cc1	i	i	42	i
CN(C)CCCN(C(=O)c1ccc2c(c1)OCCO2)c1nc2c(F)cc(F)cc2s1	i	i	i	i
Cc1[nH]c2ccc(OC(F)(F)F)cc2c1CCNC(=O)c1cc([N+](=O)[O-])ccc1Cl	i	i	66.1	i
CN(C)c1ccc(/C=N\NC(=O)CN2CCN(Cc3ccccc3)CC2)cc1	i	i	i	i
O=C(COC(=O)c1ccc([N+](=O)[O-])o1)c1ccc(OC(F)F)cc1	i	i	i	i
O=C(CSc1ncccc1C(=O)O)c1ccc2c(c1)OCCO2	i	i	33.8	i
O=C1OCC2=C1C(c1ccc(F)cc1)c1cc3c(cc1N2)OCO3 (stereo not given)	i	i	50	i
CCn1ccc2ccc(OC)cc2c1=O	i	i	i	2.1
CC1(c2csc(Nc3ccccc3Cl)n2)CCC(=O)O1 (stereo not given)	i	i	35.2	i
Cc1c(C(=O)NC(C)C)sc2ncnc(N3CCN(c4ccccc4)CC3)c12	i	i	i	2.1
CC(=O)N1CCc2c(sc(NC(=O)/C=C/c3cccs3)c2C(N)=O)C1	i	i	41	i
Cc1ccc(/C=C2/SC(=S)N(CO)C2=O)o1	85	i	i	i
COc1cc(Br)c(Nc2nc(-c3sc(NC(=O)c4ccccc4)nc3C)cs2)c(Br)c1	i	i	42	i
Oc1ccc(CCNc2nc(NCCN3CCOCC3)nc3c2ncn3-c2ccccc2)cc1	i	i	37.4	i
COc1ccc(C(O)c2nccn2C)cc1OC (stereo not given)	i	i	i	i
COc1ccccc1N1CCN(c2ncc(C(=O)NCc3cccnc3)c3ccccc23)CC1	i	i	37	i
COc1ccccc1Nc1nc(-c2sc(C)nc2C)cs1	i	i	i	i
Cc1ccc(-c2nnn(CC(=O)Nc3ccc(-n4cnnn4)cc3)n2)o1	i	i	i	i
COc1ccc(/C(N)=N/OC(=O)COc2ccc(Br)cc2)cc1OC	i	i	i	i
COc1ccccc1-c1c(C(F)(F)F)oc2cc(OC(=O)C(C)C)ccc2c1=O	i	i	i	i
CC1=CC2=NC(=O)/C(=C\c3cc(C)n(-c4cccc(C)c4)c3C)C(=N)N2O1	i	i	50	i
CCN1CCN(c2c(Cl)cccc2NC(=O)c2cccc3ccccc23)CC1	i	i	35.3	i
Nc1nc2cc3c(cc2s1)OCCO3	i	i	36.9	i
CC(=O)C1=C(c2ccc(C(C)(C)C)cc2)N(C(C)=O)n2c(C)nnc2S1	i	i	38.5	i
CCOC(=O)c1cc2c(=O)n3cc(C)ccc3nc2n(Cc2ccccc2)c1=N	i	i	i	i
SMILES	MITF primary	GPR151 ag	TEAD-YAP block	FBW7 act
O=S(=O)(c1ccc(-c2csc(=Nc3ccc(F)cc3)n2CCO)cc1)N1CCCC1	i	i	47	i
O=[N+]([O-])c1cccc(S(=O)(=O)N2CCCC(c3nc(-c4cccs4)no3)C2)c1 (stereo not given)	i	i	i	3.0
CS(=O)(=O)Nc1cc(Cl)ccc1Oc1ccccc1	i	i	i	i
COc1ccc(CC2(CCC(=O)NC34CC5CC(CC(O)(C5)C3)C4)CCC(=O)N2)cc1 (stereo not given)	i	i	i	i
CC(C(=O)O/N=C(\N)c1ccccc1)c1ccc([N+](=O)[O-])cc1 (stereo not given)	i	i	i	i
O=C(Oc1cccc(NC(=O)c2ccccc2Cl)c1)c1cccc(S(=O)(=O)N2CCCCC2)c1	i	i	54	i
COc1ccc(N/N=C(\C#N)C(=N)SCc2ccccc2)cc1	i	i	33	i
CCNc1nc(OC)nc(Oc2ccc(=O)n(-c3ccccc3)n2)n1	i	i	i	i
CC1CCCCN1C(=O)CSc1nnc2n(C)c(=O)c3ccccc3n12 (stereo not given)	i	i	i	i
O=c1cc(CNCc2cccs2)c2cc3c(cc2o1)CCC3	i	i	45.1	i
COc1cccc(/C=C2\SC(=S)N(NC(=O)c3ccccc3)C2=O)c1OC	i	i	i	i
O=C1NC(=S)S/C1=C/c1cc(Br)c(Br)o1	51	i	i	i
COc1cccc(-c2cnc(NCc3cccc(F)c3)n2C)c1	i	i	45.5	i
O=C(N/N=C/C1CC2CCC1C2)c1ccccc1Br (stereo not given)	i	i	i	i
CC(=O)N1CCN(c2nc(-c3ccccc3)c3cc(Cl)ccc3n2)CC1	i	i	i	i
CCCNC(=O)c1cccc(Nc2ccnn2C)n1	i	i	i	i
Cc1ccc(C(=O)NC(=S)Nc2cc(-c3nc4ncccc4o3)ccc2Cl)cc1	i	i	i	i
CC(=O)Nc1ccc(Nc2nc(Nc3ccc4ncccc4c3)nc3c2ncn3-c2ccccc2)cc1	i	i	40	i
COCCNC(=O)CN1C(=O)/C(=C\c2ccc(F)cc2)Oc2ccccc21	i	i	i	i
COc1ccc(-c2cnn3c(N(C)c4cccc(C)c4)ccnc23)cn1	i	i	i	i
COc1ccc(Cl)cc1NC(=O)CN1C(=O)CC(c2ccco2)Sc2ccccc21 (stereo not given)	i	i	45	i
Cc1ccc(OCC(=O)Nn2cnnc2)cc1C	i	i	i	i
COc1cccc(-n2c(SCC(=O)N3CCC(C)CC3)nc3n[nH]c(C)c3c2=N)c1	i	i	i	i
COc1ccc(-c2coc3cc(O)ccc3c2=O)c(O)c1O	80.3	i	i	i
COc1cccc(S(=O)(=O)NCc2ccccn2)c1	i	i	i	i
SMILES	MITF primary	GPR151 ag	TEAD-YAP block	FBW7 act
Cc1cccc(NC(c2cccnc2)c2ccc3ccc(C)nc3c2O)n1 (stereo not given)	i	i	i	i
COc1ccc(OC)c(C(=O)COc2ccccc2C#N)c1	i	i	41	i
CC1=C(C(=O)Nc2ccccc2F)C(c2ccsc2)C2=C(CC(C)(C)CC2=O)N1 (stereo not given)	i	i	55	i
CCN(CC)C(=O)c1ccc2nc(NC(=O)c3ccc(N)cc3)sc2c1	i	i	80	i
Cc1nn(C)c(C)c1-c1nc(NC2CC2)c2ncn(-c3ccsc3)c2n1	i	i	40	i
O=C1Nc2ccccc2/C1=N\N=C1/SCC(=O)N1c1ccc(O)cc1	i	i	50.0	i
O=C(O)CC(NC(=O)C12CC3CC(CC(C3)C1)C2)c1ccc(Cl)cc1 (stereo not given)	i	i	i	i
CC(=O)c1cccc(NC(=O)Nc2ccccc2)c1	i	i	i	i
COc1cccc(-c2cnc(NCc3cccc(Cl)c3)n2C)c1	i	i	40.9	i
CCOC(=O)c1c(NC(=O)c2ccc(C(F)(F)F)cc2)sc2c1CCCC2	i	i	i	i
c1ccc(-n2cnc3c(NCc4nc5ccccc5[nH]4)nc(N4CCC(N5CCOCC5)CC4)nc32)cc1	i	i	44	i
Cc1cccc(N(C)c2ccnc3c(-c4cccc(C(N)=O)c4)cnn23)c1	i	i	33.9	i
COc1cc(N2CCOCC2)ccc1/C=C1\C(=O)NC(=O)N(Cc2ccco2)C1=O	66	i	i	i
COc1ccc(C(=O)Nc2cnc3ccccc3c2)cc1	i	i	84	i
Nc1ccc2oc(-c3ccccc3Cl)nc2c1	i	i	42	i
Cc1cnc(Nc2ccc(-n3ccnc3)cc2)nc1Nc1ccc2c(c1)OCO2	i	i	60.5	i

Screens (PubChem)
